# Results as given in PubChem BioAssay (NCI).
# Compounds without any hit were thinned out: in the full panel of roughly 83,000, 20% have a hit.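 Step 1: grow cells in 96-well plates. Step 2: add test compound at a single concentration. Step 3: incubate 48 h. Step 4: record percent growth.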 A number with no mark means an inactive call. Active and inactive are the calls of the source. How the source made its calls: active means growth percent below 10; inactive means the rest.
# Test system: HOP-92 NSCLC
# Assay: NCI-60 one-dose screen, 48 h (100 = growth as untreated, 0 = no growth, -100 = all killed)
# Conditions: 10 µM unless noted
row,Structure (SMILES),growth
1,Cc1ccc2c(n1)C(=O)C(Cl)=C(Nc1cccc(C(F)(F)F)c1)C2=O,107%
2,C#CCN(C)CCCOc1ccc(NCc2ccc(/C=C/C(=O)NO)cc2)cc1Cl,-27.6% (active)
3,CC1=C(SCC(=O)OCCCCCC(C)C)C(=O)c2ccccc2C1=O,85%
4,Cc1ccc2c(n1)C(=O)C(Cl)=C(Nc1ccc(C#N)cc1)C2=O,126%
5,COc1cccc(N2CCN(C3=C(Cl)C(=O)c4ncccc4C3=O)CC2)c1,135%
6,Clc1ccc2[nH]cc(-c3cncn3CCc3ccc4c(c3)OCO4)c2c1,9.07% (active)
7,CN1CCN(c2ccc(Nc3nc(NCCNS(=O)(=O)c4ccc5ccccc5c4)c4sccc4n3)cc2)CC1,47.8%
8,Cc1[nH]c(C(=O)Nc2ccc(C(=O)NCC3CCNCC3)cc2OC(C)C)c(Cl)c1Cl,65.9%
9,Nc1ncc(-c2ccc3ncnc(NCc4ccccc4)c3c2)cn1,8.86% (active)
10,O=C(NNc1nc2cc(F)cc(F)c2n2cccc12)c1cccnn1,75.4%
11,CCCc1[nH]c(-c2cc(N)ccc2Cl)c2c1C(=O)CCCC2,81.6%
12,O=C(CSc1nnc(-c2ccc(Cl)cc2)n1-c1ccccc1)Nc1ccccc1Cl,101%
13,CN(C)S(=O)(=O)c1ccc(-c2nc(C(Cl)Cl)nc3cc(-c4ccc(F)cc4)nn23)cc1,14.6%
14,C1=CC(c2nn3c(-c4ccccc4)nnc3s2)=Cc2ccccc2O1,55.9%
15,COc1ccccc1N1CCN(C2=C(Cl)C(=O)c3ncccc3C2=O)CC1,135%
16,O=C(COc1ccc(/C=C2\C(=O)Nc3ccc(F)cc32)cc1)Nc1ccccc1,116%

# Test system: NCI-H522 lung
# Assay: as above
# Conditions: 10 µM unless noted
row,Structure (SMILES),growth
1,NC(=O)n1c(=O)n(-c2cccc(C(F)(F)F)c2)c(=O)c2cc(-c3ccc(F)cc3F)ccc21,-11.2% (active)
2,Cn1c(SCC(=O)c2ccco2)nc2ccccc2c1=O,101%
3,C=C(C)[C@@H]1CC[C@]2(C(=O)O)CC[C@]3(C)[C@H](CC[C@@H]4[C@@]5(C)C/C(=C/c6ccccn6)C(=O)C(C)(C)[C@@H]5CC[C@]43C)[C@@H]12,24.1%
4,O=C(Nc1ccc(N2CCOCC2)cc1)Nc1ccc2c(ccn2C(=O)c2cccc(F)c2)c1,73.7%
5,C#CCOc1cccc(-c2nc(N)nc(Nc3ccccc3SSc3ccccc3Nc3nc(N)nc(-c4cccc(OCC#C)c4)n3)n2)c1,79.8%
6,CN1CCN(Cc2ccc(NC(=O)c3cncc(C#Cc4cnc5ccc(OCCCS(C)(=O)=O)nn45)c3)cc2C(F)(F)F)CC1,-76% (active)
7,CNC(=O)c1cc(-n2ccc3cc(NC(=O)Nc4ccc(N5CCN(C)CC5)c(C(F)(F)F)c4)ccc32)ccn1,101%
8,Nc1cc(C(=O)N/N=C\c2ccc(OC(F)F)c(OC3CCCC3)c2)nn1CC(O)c1ccccc1 (stereo unspecified),88.9%
9,CNC(=O)Nc1ccc(Nc2cc(-c3ccc(-n4cccn4)cc3)[nH]n2)c(C)c1,96.1%
10,Brc1cccc(-c2cc(-c3ccc4c(c3)OC=CO4)[nH]n2)c1,29.4%
11,Cc1ccc2c(n1)C(=O)C(Cl)=C(Nc1ccc(C)c(C)c1)C2=O,58.9%
12,CN1CCN(Cc2ccc(NC(=O)c3cncc(C#Cc4cnc5ccc(N)nn45)c3)cc2C(F)(F)F)CC1,12.5%
13,O=C1[C@@H]2Cc3c([nH]c4ccccc34)[C@@H](c3ccc(Cl)cc3)N2C(=O)CN1C1CCN(Cc2ccccc2)CC1,20.7%
14,CN1CCN(c2ccc(C(=O)/C=C/c3cc(F)cc(C(F)(F)F)c3)cc2)CC1,83.4%
15,N#Cc1c(-c2cccs2)cc(-c2cnccn2)nc1SCC(=O)N/N=C/c1ccccc1,67.3%
16,Cc1ccc(S(=O)(=O)NCCCNc2nccc(-c3[nH]c(-c4ccccc4)nc3-c3ccc(F)c(O)c3)n2)cc1,80.1%
17,COc1ccc2c(c1)c(-c1nc(N)nnc1-c1c[nH]c3ccccc13)cn2C,29.9%
18,COC(=O)c1ccc(NC2=C(Cl)C(=O)c3nc(C)ccc3C2=O)cc1,59.6%
19,N#Cc1c(-c2cccs2)cc(-c2cnccn2)nc1SCC(=O)N/N=C/c1ccncc1,96.1%
20,Cc1ccc2c(n1)C(=O)C(Cl)=C(Nc1cccc(C(F)(F)F)c1)C2=O,-28.8% (active)
21,C#CCN(C)CCCOc1ccc(NCc2ccc(/C=C/C(=O)NO)cc2)cc1Cl,2.32% (active)
22,CC1=C(SCC(=O)OCCCCCC(C)C)C(=O)c2ccccc2C1=O,68.4%
23,Cc1ccc2c(n1)C(=O)C(Cl)=C(Nc1ccc(C#N)cc1)C2=O,52.4%
24,Clc1ccc2[nH]cc(-c3cncn3CCc3ccc4c(c3)OCO4)c2c1,69.2%
25,Nc1ncc(-c2ccc3ncnc(NCc4ccccc4)c3c2)cn1,23.8%
26,O=C(NNc1nc2cc(F)cc(F)c2n2cccc12)c1cccnn1,0.0735% (active)
27,CN(C)S(=O)(=O)c1ccc(-c2nc(C(Cl)Cl)nc3cc(-c4ccc(F)cc4)nn23)cc1,-16.5% (active)
28,C1=CC(c2nn3c(-c4ccccc4)nnc3s2)=Cc2ccccc2O1,83.8%
29,COc1ccccc1N1CCN(C2=C(Cl)C(=O)c3ncccc3C2=O)CC1,9.14% (active)
30,O=C(COc1ccc(/C=C2\C(=O)Nc3ccc(F)cc32)cc1)Nc1ccccc1,93.9%
